Laboratory results taken from PubChem BioAssay (NCI).
Compounds without any hit were thinned out: in the full panel of roughly 83,000, 20% have a hit.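 48-hour exposure, single concentration, 96-well plates; percent growth endpoint where 0 means no net growth. Active: below 10.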 Active and inactive are the calls of the source.

These compounds were tested on HL-60(TB) leukemia (assay: NCI-60 one-dose screen, 48 h (100 = growth as untreated, 0 = no growth, -100 = all killed)). Conditions: 10 µM unless noted.
With `CN(C)/C=C1\SC(=Nc2ccc(Cl)cc2)NC1=O` the growth was 99.5% (inactive). With `CN(C)c1ccc(-c2ccc3[nH]c(=O)nc(-c4ccccc4)c3c2)cn1` the growth was 3.35% (active). `CC1CC2C3CCC4=CC(=O)CCC4(C)C3CCC2(C)C1(O)C(=O)CO` (stereo not given) was tested, and the growth was 75.4% (inactive). In the case of `C[C@@H](CO)[C@@H]1CC[C@]2(C(=O)N3CCN(C)CC3)CC[C@]3(C)[C@H](CC[C@@H]4[C@@]5(C)CC[C@H](O)C(C)(C)[C@@H]5CC[C@]43C)[C@@H]12`, the growth is reported as -46.9% (active). For `COc1cc(-c2nn(C(=O)NS(=O)(=O)c3ccccc3)cc2-c2ccncc2)ccc1Cl`, the growth was 98.1% (inactive). In the case of `O=C1NN(c2ccccc2)C(c2cccnc2)=N/C1=C\c1cccnc1`, the growth is reported as 104% (inactive). For `CC(=O)OC[C@]12CC[C@@H](C(=O)CBr)[C@@H]1[C@H]1CC[C@@H]3[C@@]4(C)CCCNC(C)(C)[C@@H]4CC[C@@]3(C)[C@]1(C)CC2`, the growth was -18% [100 µM] (active). In the case of `CCOC(C=O)OCC`, the growth is reported as 104% (inactive). `O=C1c2ccccc2C(=O)c2c1cccc2-n1nnc2ccccc21` was tested, and the growth was 82.1% (inactive). `O=C1c2ccccc2C(=O)c2cc(Cn3c[n+](Cc4ccc5ccccc5c4)c4ccccc43)ccc21` was tested, and the growth was -49.2% (active). For `CCN(CC)CCC(=O)c1ccc(OC)c2ccccc12`, the growth was 44.2% (inactive). With `CN(C)CCCSc1ccccc1NC1=C(Cl)C(=O)C(Nc2ccccc2SCCCN(C)C)=C(Cl)C1=O` the growth was -34.8% (active). `CC(C)c1ccc2c(c1)CC[C@H]1[C@](C)(C(=O)OCC#CCN3CCCC3)CCC[C@]21C` was tested, and the growth was 55.5% (inactive). For `CSc1nc(N)c2c(n1)NC(c1ccccc1)C1CCc3ccccc3C1=N2` (stereo not given), the growth was 26.4% (inactive). `CCCCCCCC/C=C\CCCCCCCCOc1ccc(CC(=O)NCC[N+]2(C)CCCC2)cc1` was tested, and the growth was -31.6% (active). `COc1cc2c(cc1-c1c(C)noc1C)ncc1nc(C3CCCCC3)n([C@@H](C)COC(F)F)c12` was tested, and the growth was 17.4% (inactive). With `CCN(CC)c1ccc(N2C(=O)/C(=C/c3cccs3)SC2=S)cc1` the growth was 92.6% (inactive). In the case of `OC(c1ccccc1)(c1ccccc1)C(F)(F)F`, the growth is reported as 77.1% (inactive). For `O=C(O)c1cn(C2CC2)c2cc(N3CCN(C(=O)N/N=C/c4ccccc4)CC3)c(F)cc2c1=O`, the growth was 100% (inactive). With `CCn1c(-c2nonc2Nc2ccc(OC)cc2)nc2ccccc21` the growth was 128% (inactive). In the case of `CC(=O)O[C@H]1CC[C@]2(C)[C@H]3CC=C4[C@@H]5CC(C)(C)CC[C@]5(C(=O)NCCNCCN)CC[C@@]4(C)[C@]3(C)CC[C@H]2C1(C)C`, the growth is reported as -67.6% (active). `CC(C)(N)CO[C@H]1C[C@H]2CC[C@@]1(C)C2(C)C` was tested, and the growth was 111% (inactive). `N#CC1=C(N2CCOCC2)NC2c3ccccc3Sc3ccccc3N2C1=N` (stereo not given) was tested, and the growth was 89.8% (inactive). For `COc1ccc2nc3cc(Cl)ccc3c(NCCNCC(C)O)c2c1` (stereo not given), the growth was 21.8% (inactive). In the case of `COC(=O)c1c(C)nc(C)c2c1C(=O)C(Br)=C(NCc1ccccc1)C2=O`, the growth is reported as -30.9% (active). With `CC[C@H]1CCC/C=C/[C@@H]2C[C@H](O)C[C@H]2[C@H](O)/C=C/C(=O)O1` the growth was -0.414% (active). `COc1cc2cc(C(=O)Nc3ccccc3)c(N)nc2cc1OC` was tested, and the growth was -42.1% (active). In the case of `C=C1C(=O)O[C@H]2[C@H]1CC/C(COC(=O)c1ccc(Cl)nc1)=C\CC[C@@]1(C)O[C@@H]21`, the growth is reported as -55.1% (active). For `COCN1CCC2N(COC)CCC3N(COC)CCC1N23` (stereo not given), the growth was 92.6% (inactive). With `N=C(N)c1ccc(-c2ccc(-c3ccc(F)cc3)s2)s1` the growth was -57.6% (active). With `CC(=O)c1c[nH]c2ccccc12` the growth was 114% (inactive). `Cn1nc(-c2ccccc2)c2c(-c3ccccc3)onc2c1=O` was tested, and the growth was 1.23% (active). In the case of `N#C/C(=C\c1ccc2c(c1)OCO2)c1ccccc1`, the growth is reported as 62% (inactive). With `CCOC(=O)c1ccc2c(c1)c1c(C)c3ccncc3c(C)c1n2C` the growth was 3.93% (active). In the case of `S=C(c1ccc2c(c1)OCO2)N1CCN(c2cccc(Cl)c2)CC1`, the growth is reported as 11.9% (inactive). `COc1ccc2cc(C(C)C(=O)Nc3ccc(-c4n[nH]c(=S)n4C4CCCCC4)cc3)ccc2c1` (stereo not given) was tested, and the growth was 73.6% (inactive). `Cc1csc(Nc2nc(-c3ccccn3)nc(C(Cl)(Cl)Cl)n2)n1` was tested, and the growth was 77.4% (inactive). With `COc1ccc(/C=N/C2=C(C#N)C(c3ccc(N(C)C)cc3)c3ccc4ccccc4c3O2)cc1` (stereo not given) the growth was 19.6% (inactive). With `COC(=O)C(Cc1cn(C(C)=O)c2ccccc12)P(=O)(OC)OC` (stereo not given) the growth was 97.5% (inactive). With `COc1ccc(/C=C/c2n[nH]c3ccc(N4CCOC4=O)cc23)cc1` the growth was -27.5% (active).
